This note sets out measurements from PubChem BioAssay AID720504 (National Center for Advancing Translational Sciences (NCATS), 2013).

About 10,000 (2.8%) of roughly 360,000 compounds were called active. Inconclusive results (about 4%) are left out. Many of the other results were omitted from the sample, so actives are more common in it than they were. Unmarked numbers belong to inactive results. Calls follow the shape of the dose curve; as a rule, active = well fitted inhibition curve with a large enough effect; inconclusive = small, poorly fitted or top-dose-only effect; inactive = flat fitted curve, though single readings scatter.
% is scaled to controls: 0 for no effect and ±100 for the full control effect; potency is read from the fitted curve at half-maximal effect.

The target in the experiment is Serine/threonine-protein kinase PLK1 (Homo sapiens) (UniProt P53350). In words: qHTS for Inhibitors of PLK1-PDB (polo-like kinase 1 - polo-box domain): Primary Screen. Also: nearly all actives have a fitted effect of over 65% in size. As to max response, negative = inhibition: series mostly up to about 57 µM. Particulars: Plk1 PBD binding of FITC phosphopeptide, fluorescence polarization.
Chain of Serine/threonine-protein kinase PLK1 (Homo sapiens) (P53350 whole entry, looked up, the tested form may be a part): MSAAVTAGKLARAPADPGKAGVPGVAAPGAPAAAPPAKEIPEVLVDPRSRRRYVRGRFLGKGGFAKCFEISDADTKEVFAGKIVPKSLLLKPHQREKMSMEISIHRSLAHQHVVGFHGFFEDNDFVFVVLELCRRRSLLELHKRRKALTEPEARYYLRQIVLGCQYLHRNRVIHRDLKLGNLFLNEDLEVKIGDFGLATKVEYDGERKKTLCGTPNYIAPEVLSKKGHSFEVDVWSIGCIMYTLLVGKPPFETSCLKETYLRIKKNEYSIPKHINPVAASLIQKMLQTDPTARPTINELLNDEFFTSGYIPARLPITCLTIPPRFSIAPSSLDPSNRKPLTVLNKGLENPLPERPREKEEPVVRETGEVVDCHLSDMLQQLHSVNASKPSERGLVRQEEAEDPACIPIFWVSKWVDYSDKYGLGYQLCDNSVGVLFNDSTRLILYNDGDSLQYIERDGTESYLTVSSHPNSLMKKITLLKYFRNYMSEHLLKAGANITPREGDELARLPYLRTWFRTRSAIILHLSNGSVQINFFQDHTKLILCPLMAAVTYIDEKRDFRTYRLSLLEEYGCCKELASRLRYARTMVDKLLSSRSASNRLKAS
`COc1ccc(N(C)C(=O)CCS(=O)(=O)c2cccc3nsnc23)cc1`: the max response, negative = inhibition is -20.6%. On the same count and under the same terms, the value for `Cc1c(C#N)c(NC(=O)c2ccccc2)n(Cc2ccccc2)c1C` was -4.49%. Regarding `Cc1cn(C2C=CC(CO)O2)c(=O)[nH]c1=O` (configuration not stated), the Potency is 29.9 µM (active). For `O=C(Nc1ccc(S(=O)(=O)Nc2ncccn2)cc1)C12CC3CC(CC(C3)C1)C2`, the max response, negative = inhibition is -7.71%. With `Cc1cc(C(=O)COC(=O)C2CC2)c(C)n1-c1ccc(F)cc1`, the max response, negative = inhibition was 3.31%. On the same count and under the same terms, the value for `Cc1c(Br)cc(C(=O)N2CCCCCC2)c(C)c1C` was -5.8%.

Consider `O=C(CN1CCN(Cc2ccccc2)CC1)NC(c1ccccc1)c1ccccc1`, for which the max response, negative = inhibition is -13.1%. `CCc1nc2ccc(C(=O)NC3CCN(Cc4ccccc4)CC3)cn2c1N(CC)CCOC`: the max response, negative = inhibition was -18.3%.

As to `c1ccc(CSc2nnc(-c3ccco3)c(-c3ccco3)n2)cc1`, the Potency is 11.2 µM (active).

With `Cc1ccc(S(=O)(=O)N2[C@@H](c3ccccc3F)C(C(=O)O)=CC[C@H]2c2ccc(Cl)cc2)cc1`, the max response, negative = inhibition is -15.9%. In the case of `CCC(C)(C)NC(=O)C(c1cccc(OC)c1OC)N(CC(C)C)C(=O)CCC(=O)Nc1cc(C)on1` (configuration not stated), the Potency was 10.6 µM (active). With `COc1ccc(C(=O)N2CCCCC2c2cc(C(=O)Nc3ccccc3)no2)cc1` (configuration not stated), the max response, negative = inhibition was -2.81%. Take `O=C1[C@H]2[C@@H](c3ccc(C(F)(F)F)cc3)N[C@]3(CCCN(Cc4ccc(Cl)cc4)C3=O)[C@H]2C(=O)N1Cc1ccccc1`: the max response, negative = inhibition was -4.13%. On the same count and under the same terms, the value for `CCCCn1c(SCC(=O)NCCc2ccc(OC)c(OC)c2)nc2c1c(=O)n(C)c(=O)n2C` was -1.04%; that for `COc1ccc(C2=Nc3ccccc3NC(=O)C2N(C(=O)c2cc3ccccc3[nH]2)c2ccccc2)cc1` (configuration not stated) was 5.46%; that for `COc1cc(C(=S)N2CCOCC2)cc(OC)c1OC(=O)c1ccc([N+](=O)[O-])cc1[N+](=O)[O-]` was -24.3%. With `COC(=O)c1sccc1NC(=O)c1ccc(Cl)cc1`, the max response, negative = inhibition was -7.12%. As to `O=C(NCCS(=O)(=O)N1CCN(c2ccccc2)CC1)c1cc(=O)c2ccccc2o1`, the max response, negative = inhibition was -10.4%. The same measure, in the same setting: the value for `C[C@@H]1Cn2cnc(C(=O)Nc3ccc(CNC(=O)OC(C)(C)C)cc3)c2C(=O)N1` was -11.4%; that for `CN1C[C@@H](CO)O[C@@H](n2cnc3c(N4CCN(CCO)CC4)ncnc32)C1` was 2.3%; that for `Cc1ccc(CNC(=O)Nc2nnc([C@H]3C[C@H](O)[C@@H](CO)O3)s2)cc1` was 6.99%.

Consider `Cc1ccc(NC(=O)CCNS(=O)(=O)c2ccc3c(c2)oc(=O)n3C)cc1C`, for which the max response, negative = inhibition was 0.556%. Take `Cc1cc(NC(=O)Nc2ccccc2[N+](=O)[O-])no1`: the Potency was 10.6 µM (active). As for `O=C(Oc1ccccc1Cl)c1ccc(N2CCOCC2)c([N+](=O)[O-])c1`, the max response, negative = inhibition was -14.3%. `CC(Oc1cccc(NC(=O)c2cccs2)c1)C(=O)c1ccccc1` (configuration not stated): the max response, negative = inhibition is -3.5%. Regarding `COC(=O)[C@]12CCCCC=C1N(Cc1ccc3c(c1)OCO3)C(=O)[C@H](CC(=O)N1CCOCC1)C2`, the max response, negative = inhibition was -9.01%. As to `CCOC(=O)CNc1nc(Cl)nc(Nc2ccccc2)n1`, the Potency was 21.2 µM (active).

For `CC(Sc1nnnn1C)C(=O)NC(=O)NC1CCCCC1` (configuration not stated), the max response, negative = inhibition was -1.5%. Consider `O=C(NC(=S)Nc1ccc(S(=O)(=O)N2CCOCC2)cc1)c1ccccc1[N+](=O)[O-]`, for which the Potency was 33.6 µM (active). Regarding `CCOC(=O)c1cnc(SCC(=O)NCc2ccco2)nc1N`, the max response, negative = inhibition is -1.79%. As for `CN(C)CCNC(=O)c1cccc(-c2cnc3c(NC=O)cc(-c4cccc(C(F)(F)F)c4)cn23)c1`, the max response, negative = inhibition is -13.6%. For the compound `O=C(CC(n1cncn1)C(Cl)(Cl)Cl)c1ccc([N+](=O)[O-])cc1` (configuration not stated), the Potency is 23.8 µM (active).

`CN(C)C(=O)c1cccc(-c2cnc3sc(NCc4ccc5c(c4)OCO5)nn23)c1`: the max response, negative = inhibition was -3.28%. As to `O=C(Nc1cc(S(=O)(=O)N2CCOCC2)ccc1Cl)c1cc(=O)c2ccccc2o1`, the max response, negative = inhibition was 1.44%. In the case of `O=C(COC(=O)/C=C/c1ccc(Cl)cc1)NC1CCS(=O)(=O)C1` (configuration not stated), the max response, negative = inhibition was 3.25%.

For the compound `COc1ccc(-c2cn(-c3ccc(OC)cc3)c(=S)[nH]2)cc1`, the Potency is 21.2 µM (active). As for `CCNC(=O)C1CCCN(C(=O)c2cc(F)ccc2C)CC1` (configuration not stated), the max response, negative = inhibition is -1.52%. On to `O=C(NCc1ccccc1)C1c2ccccc2OCC(=O)N1CCCN1CCOCC1` (configuration not stated), for which the max response, negative = inhibition was -0.492%. Take `CCOC(=O)c1sc(=S)n2c1[nH]c(=O)c1ccc(C(=O)OC)cc12`: the Potency was 6.7 µM (active).

`COc1ccc(C(C)(O)c2nc(-c3cc(F)cc(F)c3)cs2)cc1` (configuration not stated): the max response, negative = inhibition is 4.82%. Still for that read-out and setting: the value for `COCC1CCCCN1C(=O)c1cc(COc2ccc(C)c(C)c2)on1` (configuration not stated) was 3.28%; that for `COc1ccc(NC(=O)C2(C)Cc3c(-c4cccc(NC(C)=O)c4)ccnc3O2)cc1OC` (configuration not stated) was -12.3%; that for `COC(=O)[C@@]12C[C@@H](CC(=O)N3CCCCC3)C(=O)N(Cc3ccc4c(c3)OCO4)C1=CCC(C)(C)C2` was 2.15%. Turning to `COc1ccc2oc(=O)cc(-c3cc4ccccc4o3)c2c1`, the Potency is 26.7 µM (active). Consider `CCC(C)CN1C(=O)CSCC1(C)C(=O)NCc1ccccc1` (configuration not stated), for which the max response, negative = inhibition is -12.2%. Still for that read-out and setting: the result for `COc1ccccc1-n1c(SCC(=O)O)nc2sc3c(c2c1=O)CCC3` reads -11.7%.

Turning to `O=C(Cn1nc(CNc2ccc(Cl)cc2)[n+]2c1CCCCC2)c1ccc(Cl)cc1`, the Potency was 21.2 µM (active). With `CC(C)Nc1ncnc2c1ncn2[C@H]1CN(Cc2ccncc2)C[C@@H](CO)O1`, the max response, negative = inhibition is 0.157%. On to `COc1ccc(Cl)cc1-c1cc(C(=O)Nc2cc(OC)c(OC)c(OC)c2)[nH]n1`, for which the max response, negative = inhibition is -0.229%.

Take `CC(NC(=O)c1ccco1)C(=O)Nc1nc(-c2ccccn2)cs1` (configuration not stated): the max response, negative = inhibition was -15.6%. As for `Cc1cc(C)cc(NC(=O)C2CCCN2S(=O)(=O)c2cccc3cccnc23)c1` (configuration not stated), the max response, negative = inhibition is -10.9%. On the same count and under the same terms, the result for `CCCNC(=O)c1c(Cl)cnn1-c1ccc(C)cc1` reads -6.94%; that for `CC(C)(C(=O)N1CCC1(C)C(=O)NS(=O)(=O)c1ccc(Br)cc1)c1ccccc1` (configuration not stated), -7.26%. Consider `O=C1Nc2ccc(Br)cc2/C1=N/N=C/C1=C(N2CCOCC2)C(=C\c2ccccc2)/CC1`, for which the max response, negative = inhibition was -6.57%. Still for that read-out and setting: the result for `c1ccc(C(=NNc2nc3ccccc3s2)c2ccccn2)cc1` reads -7.03%. Take `CCc1cc(C(=O)N(CC)CC(=O)Nc2c(F)cccc2F)sc1C`: the max response, negative = inhibition is -2.84%. Consider `COCCCNC(=O)CN1CCN(Cc2ccccc2Cl)C1=O`, for which the max response, negative = inhibition is -7.04%.
